Screening results: PubChem, several laboratories
tim23-1 inh: growth inhibitors of tim23-1 mutant yeast. inhibition, % at 20 µM. S. cerevisiae tim23-1 growth, BacTiter-Glo luminescence, 24 h. actives 1.3% (n = 330,000);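 active = growth inhibition of the mutant yeast at or above 50%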;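 note: temperature-sensitive mutant grown at 25 °C; plate controls were DMSO-treated mutant yeast for no effect and medium wells lacking yeast for full effect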
TIM10 inh: growth inhibitors of TIM10 yeast strain; S. cerevisiae TIM10 strain growth, BacTiter-Glo luminescence, 24 h; AID 463195; actives 1.4% (n = 330,000); inhibition, % at 10 µM;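 active = inhibition of 40% or more at the single tested concentration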;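 note: wild-type TIM10 isogenic control strain grown at permissive 25 °C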
PfHsp90 yeast 2: reduces growth (ATP signal) of yeast expressing P. falciparum Hsp90. S. cerevisiae expressing PfHsp90, BacTiter-Glo ATP, 48 h; yeast lacking PDR1 and PDR3 efflux regulators. inhibition, % at 9.4 µM. actives 0.32% (n = 310,000);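 active = every replicate shows inhibition above about 80%, whatever the replicate mean, limit read from the data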;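 note: 0% = DMSO neutral controls and 100% = 20 µM radicicol positive controls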
SKKanGAS inh: inhibitors of SKKanGAS S. pyogenes growth in kanamycin (SK-promoter or general growth effect); BacTiter-Glo, 6 h; inhibition, % at 7.5 µM; actives 1.3% (n = 300,000); AID 1662;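 active = mean replicate score, as percent of positive control median, at least 50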;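 note: strain carries kanamycin resistance gene driven by streptokinase promoter and grows in 40 µg/ml kanamycin; loss of luminescence reflects streptokinase promoter inhibition or plain growth inhibition; 0% = median of DMSO wells and 100% = positive control at its reference dose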
NALP1 yeast inh: blocks the NALP1 inflammasome reconstituted in yeast; inhibition, % at 10 µM; AID 2071; S. cerevisiae NALP1/ASC/caspase-1 growth, X-gal OD620, 72 h; actives 0.61% (n = 280,000); in the data active = inhibition mostly above about 24%, no sharp cut-off; inactive = mostly below about 32%
tim10-1 inh: tim10-1 yeast growth inhibition | S. cerevisiae tim10-1 ts strain growth, BacTiter-Glo, 24 h | inhibition, % at 20 µM | actives 2.2% (n = 330,000);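 active = inhibition of at least 40%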;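 note: mutant grown at 25 °C; 0% = DMSO wells with yeast and 100% = wells holding no yeast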
tim23-1 confirm: confirmation of tim23-1 mutant yeast growth inhibitors | shares compounds with tim23-1 inh | inhibition, % at 20 µM | actives 83% (n = 4,400) | AID 463218 | S. cerevisiae tim23-1 growth, BacTiter-Glo luminescence, 24 h;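 active = inhibition above about 39% in either of two replicate wells at 20 µM, limit read from the data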;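 note: temperature-sensitive tim23-1 mutant grown at 25 °C; 0% = DMSO wells with yeast and 100% = medium wells without yeast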
Starred values were filed as active, the others as inactive; · = no result shown. A selection: hits, their analogues and other compounds. The true share with any hit is near 4.8%.

SMILES	tim23-1 inh	TIM10 inh	PfHsp90 yeast 2	SKKanGAS inh	NALP1 yeast inh	tim10-1 inh	tim23-1 confirm
O=C(Nc1ccccc1C(=O)Nc1ccc(Br)cn1)c1ccccc1Cl	52*	18	-29	·	·	37	54*
COc1ccccc1C(=O)Nc1nnc(-c2ccc3c(c2)CCCC3)o1	52*	39	-43	58*	30	25	56*
COc1ccc(NC(=O)c2cccs2)cc1	10	3	-1	2	28	-16	·
CSc1ccc(/C=N/NC(=O)CNc2cccc3ccccc23)cc1	23	32	-1	1	35	32	·
CN(C)c1c2ccccc2nc2c(F)c(F)c(F)c(F)c12	64*	19	28	2	-16	18	67*
O=C1/C(=C/c2ccccc2Cl)SC(=S)N1CCCC(=O)N(CCO)c1ccccc1	56*	22	-9	33	11	33	48*
Cc1cccc(NS(=O)(=O)c2cccc(C(=O)NCCCN3CCCC3=O)c2)c1	4	-1	-14	-7	·	-3	·
Cc1ccc(-c2nnc(NCc3ccccc3)c3ccccc23)cc1	25	30	18	13	-5	22	·
O=C1NC(c2ccccc2Cl)=N/C1=C/c1ccco1	53*	31	12	5	10	16	22
Cc1ccc(O)c(C(=O)c2cnn(C(=O)Cc3csc(C)n3)c2)c1	59*	21	6	·	-2	37	57*
Cc1cc(OC(=O)c2cc(F)c(F)cc2Cl)nc(C)n1	-10	-14	-8	0	13	7	·
S=C(Nc1ccccn1)c1ccccn1	16	-11	0	28	-13	5	·
CCN(CC)c1ccc(/C=N/n2c(C)nc3ccccc3c2=O)cc1	20	-8	0	13	1	14	·
Cc1nc2ccc(NC(=O)c3cccs3)cc2c(=O)n1Cc1ccc(Cl)cc1	62*	33	15	9	40	33	46*
Cc1ccc(-c2nnc(N3CC(C)OC(C)C3)c3ccccc23)cc1 (stereo unspecified)	21	-6	12	5	8	21	·
O=C(CN(Cc1ccccc1)C(=O)CCl)c1cccc(Br)c1	57*	17	-23	·	·	32	45*
O=C(N/N=C/c1ccccc1F)c1csc2c1CCCC2	-25	5	18	3	5	9	·
O=C(Nc1nnc(SCc2ccc(F)cc2)s1)c1ccc2ncsc2c1	·	·	-6	-10	29	·	·
Cc1cc(N2CCCCCC2)n2nc(C)c(-c3ccccc3)c2n1	57*	38	-1	5	7	30	51*
CCOc1ccc(-c2cccc(NC(=O)c3cccs3)c2)nn1	63*	-2	7	19	·	5	47*
O=C(O)c1ccc(NC(=S)NCc2ccccc2)cc1	-3	12	-6	-2	10	-6	·
CC(=O)Oc1ccc(/C=C2/CCc3ccccc3C2=O)cc1	60*	31	-8	35	12	-11	51*
CC(=O)Nc1ccc(OS(=O)(=O)c2cc(Cl)ccc2C)cc1	52*	1	-2	-11	6	19	46*
CCOC(=O)C1=C(C)N=c2s/c(=C\c3ccncc3)c(=O)n2C1c1ccc2c(c1)OCO2 (stereo unspecified)	53*	23	·	0	17	40	49*
CC(=O)c1cccc(NC(=S)NC(=O)c2ccccc2)c1	33	-7	19	-18	41	31	·
COc1ccc(C2CC(=O)Oc3cc(OC)ccc32)cc1 (stereo unspecified)	50*	14	-9	·	·	21	23
Cc1cccc(-c2cc3nc4c(c(N5CCOCC5)n3n2)CCCC4)c1	58*	14	20	32	8	11	47*
Cc1cccn2c(=O)c3cc(C(=O)NC4CCCCC4)c(=N)n(Cc4ccccc4)c3nc12	8	5	-1	19	13	3	·
CCNC(=O)CCC(=O)Nc1cc(Cl)ccc1C	-8	-5	-1	0	5	3	·
